Screening data (PubChem)
USP2a inh – qHTS Assay for Inhibitors of Ubiquitin-specific Protease USP2a Using CHOP2 as the Reporter; USP2 core, Ub-CHOP2 coupled fluorogenic reporter, 485/531; Potency, µM (titrated, usually from 38.3 µM), for inactives: top-dose activity change, negative = inhibition, most hits filed as inhibitors; actives 0.01% (n = 330,000); AID 463254, 2010;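 also: potency is read from the fitted curve at half-maximal effect; plate controls were DMSO wells for no effect and full inhibition by NEM control for full effect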
Target sequence (O75604 whole entry, looked up): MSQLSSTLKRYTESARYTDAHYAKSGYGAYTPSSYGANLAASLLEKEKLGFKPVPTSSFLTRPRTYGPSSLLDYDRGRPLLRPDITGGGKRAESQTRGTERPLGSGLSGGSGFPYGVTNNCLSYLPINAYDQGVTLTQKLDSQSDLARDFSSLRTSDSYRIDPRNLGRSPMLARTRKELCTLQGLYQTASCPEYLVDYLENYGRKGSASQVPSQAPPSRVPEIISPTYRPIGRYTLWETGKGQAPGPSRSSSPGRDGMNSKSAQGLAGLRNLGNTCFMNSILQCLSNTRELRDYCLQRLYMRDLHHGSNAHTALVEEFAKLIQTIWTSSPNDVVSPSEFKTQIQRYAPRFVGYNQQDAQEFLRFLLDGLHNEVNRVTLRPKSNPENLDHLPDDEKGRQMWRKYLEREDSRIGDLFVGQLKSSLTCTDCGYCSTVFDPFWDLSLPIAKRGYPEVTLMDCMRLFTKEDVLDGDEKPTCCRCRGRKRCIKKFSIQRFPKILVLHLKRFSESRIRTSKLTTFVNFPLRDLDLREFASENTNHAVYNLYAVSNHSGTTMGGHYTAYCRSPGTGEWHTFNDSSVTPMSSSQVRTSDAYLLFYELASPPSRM
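Cell-free coupled assay: 10nM USP2 core preincubated 30min RT with compound in Tris-HCl pH 8.0/CaCl2/CHAPS buffer, then 25nM Ub-CHOP2 and 25nM reporter substrate; fluorescence (Ex 485/Em 531) read after 60min RT, normalized to NEM inhibition, concentration-response curves fitted.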
USP1 inh – Inhibitors of USP1/UAF1: Primary Screen | AID 743255, 2014 | recombinant USP1/UAF1, Ub-Rhodamine cleavage fluorescence | actives 0.23% (n = 390,000) | Ubiquitin carboxyl-terminal hydrolase 1 (Homo sapiens), O94782 | Potency, µM (doses to about 57.1 µM), inactives show at the highest dose activity change, negative = inhibition, most hits filed as inhibitors; also: potency is read from the fitted curve at half-maximal effect; % is scaled to controls: 0 for no effect and ±100 for the full control effect; nearly all actives have a fitted effect of over 60% in size
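1 nM enzyme complex + cpd, 15 min RT; start with Ub-Rho 150nM final; kinetic fluorescence ex 480/em 540, 6 reads q60 s. Buffer 50mM HEPES pH 7.8, 0.5mM EDTA, 0.1 mg/ml BSA, 1mM TCEP, 0.01% Tween-20.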
ATXN2 expr inh – Primary qHTS for Inhibitors of ATXN expression; actives 0.72% (n = 360,000); AID 1745845, 2022; HEK-293 ATXN2-luciferase reporter, luminescence, 24 h; Potency, µM (highest dose often 57 µM), without a hit: top-dose activity change, negative = inhibition, hits mostly inhibitors; also: potency is read from the fitted curve at half-maximal effect; % is scaled to controls: 0 for no effect and ±100 for the full control effect; nearly all actives have a fitted effect of over 55% in size
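ATXN2-luciferase reporter cells (luciferase flanked by upstream and downstream ATXN2 gene portions) were treated 24 h at 37 °C with compounds at up to 57 uM. SteadyGlo luminescence gave expression; GF-AFC fluorescence gave viability.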
S2 tox – Viability Counterscreen for Primary qHTS for Inhibitors of ATXN expression | S2 cells (HEK-293 line with an ATXN2-luciferase reporter) viability, CellTiter-Fluor protease fluorescence, 24 h | Potency, µM (doses to about 56.7 µM), hits mostly cytotoxic | actives 0.49% (n = 400,000); also: potency is read from the fitted curve at half-maximal effect; nearly all actives have a fitted effect of over 40% in size
IL-1B inflam inh – qHTS for Inhibitors of Inflammasome Signaling: IL-1-beta AlphaLISA Primary Screen; THP-1 LPS/ATP IL-1B secretion, AlphaLISA, 16 h; hits give low values; activity change, % at 57.5 µM; actives 4.7% (n = 360,000); AID 743279, 2014; in the data active = activity change below about -50%; inconclusive = mostly about -30% to -49%; also: % is scaled to controls: 0 for no effect and ±100 for the full control effect
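THP-1 cells pretreated 1 hr with compounds (up to 57.5 uM final), then stimulated with LPS (250 ng/mL final) plus ATP (1.25 mM final); secreted IL-1B measured by AlphaLISA after 16 hr, decreased signal indicating inhibition.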
Numbers without * were called inactive; i = inactive; u = inconclusive; x = no result given; [ ] = remark or other dose. The list is not random: actives were taken first. Their share in the collection is about 4.8%. Unless noted, calls follow the shape of the dose curve; as a rule, active = well fitted curve in the direction sought with a large enough effect; inconclusive = small, poorly fitted or top-dose-only effect, or another doubt; inactive = no such curve, though single readings can be large; an effect the other way counts as inactive or inconclusive.

SMILES	USP2a inh	USP1 inh	ATXN2 expr inh	S2 tox	IL-1B inflam inh
N#C/C(=C\c1ccc(O)cc1)C(=O)N1CCCC1	1.5%	-9.5%	-1.2%	i	-9.3
C[C@@H]1CN(Cc2ccc3c(c2)CN(Cc2coc4ccccc4c2=O)CCO3)C[C@H](C)O1	x	x	x	i	x
O=C(CCCN1C(=O)/C(=C\c2ccccc2)SC1=S)Nc1ccc(O)cc1	-1.9%	-26.1%	17.6%[11.3 µM]	i	-104.9*
Cc1ccc2nc(N(CCCN(C)C)C(=O)c3ccc(S(=O)(=O)N4CCc5ccccc5C4)cc3)sc2c1	1.1%	-20.6%	u	u	-96.2*
CC1CCCC(NC(=O)CSc2ccc(F)cc2)C1C (stereo not drawn)	1.3%	-19.1%	x	u	-8.5
O=C(CNc1cccc([N+](=O)[O-])c1)N/N=C/c1ccc([N+](=O)[O-])o1	0.0%	-20.9%	u	i	-66.6*
COC(=O)[C@@H]1CCCN1Cc1ccc2c(c1)CN(Cc1ccccc1)CCO2	x	x	x	i	x
Cc1cc(C)c2sc(N(CCCN(C)C)C(=O)c3ccc(S(=O)(=O)N4CCCc5ccccc54)cc3)nc2c1	0.4%	-17.2%	u	28.2µM*	-67.0*
Oc1ccc(O)c(Cc2nc3ccccc3s2)c1	-6.1%	-10.2%	5.2%	i	-54.6*
c1ccc(NCc2nc3ccccc3n2CCOc2ccccc2)cc1	0.4%	-13.3%	33.8%	i	-11.2
C=C1CCN(c2ccc(C(=O)NCc3ccc(C)cc3)cc2[N+](=O)[O-])CC1	-0.5%	-25.6%	10.1%	i	-62.6*
COC(=O)CNc1nc(Cl)nc(NC2CCCCC2)n1	0.3%	4.0%	3.2%	i	3.3
CCC(=O)O[C@]1(C(=O)COC)[C@@H](C)C[C@H]2[C@@H]3CCC4=CC(=O)C=C[C@]4(C)C3(F)[C@@H](O)C[C@@]21C (stereo partly drawn)	x	x	-1.1%	i	x
Cc1cc2cc(CN(Cc3nnnn3C3CCCCC3)CC3CCCO3)c(=O)[nH]c2cc1C (stereo not drawn)	1.3%	-24.0%	-23.7%	u	-65.9*
COc1cccc(NC(=S)N2CCN(C(c3ccccc3)c3ccccc3)CC2)c1	1.4%	-4.2%	-2.5%	i	-12.9
O=C1OC(/C(=C\Nc2ccccc2)[N+](=O)[O-])c2ccccc21 (stereo not drawn)	-3.3%	6.4%	0.3%	i	-104.5*
Cc1ccc2c(c1)C(O)(CC(=O)/C=C/C=C/c1ccccc1)C(=O)N2 (stereo not drawn)	1.3%	-9.4%	3.7%	i	-55.7*
CCC(CC)C(=O)N(C)c1c(C)nc2c(OCc3ccccc3C)cccn12	x	x	-22.2%	i	0.0
O=C(COC(=O)c1cc(S(=O)(=O)N2CCOCC2)c(Cl)cc1Cl)NCc1ccco1	1.4%	-0.2%	1.3%	i	-80.0*
CCN(CC)c1nc(OCCNC(=O)Nc2ccccc2)nc(N(CC)CC)n1	-16.1%	u	-7.6%	i	-63.4*
COc1ccccc1N1CCN(Cc2cc(Br)c(O)c3ncccc23)CC1	-2.3%	-5.3%	3.77µM*	u	69.6
CCCN1CCN(CCNC(=O)Nc2cc(C)ccc2OC)CC1	x	-14.6%	-10.6%	i	x
CCN(CC(=O)Nc1cc(S(=O)(=O)N2CCOCC2)ccc1Cl)Cc1ccccc1	-7.2%	-10.4%	u	u	-57.9*
CNC(=S)N/N=C1\CC(c2ccccc2)Oc2ccccc21 (stereo not drawn)	-10.9%	-15.8%	1.9%	i	25.2
COc1cccc(C2Nc3ccccc3NC3=C2C(=O)CC(C)(C)C3)c1OC (stereo not drawn)	0.1%	-29.1%	-0.8%	i	-2.8
SMILES	USP2a inh	USP1 inh	ATXN2 expr inh	S2 tox	IL-1B inflam inh
Cc1ccc(NC(=O)c2ccc(Cl)c(N3C(=O)C=CC3=O)c2)cc1	-1.2%	-11.1%	u	u	-55.6*
Cc1cc(C(=O)CCl)c(C)n1CCc1ccc(Cl)cc1	-4.0%	-14.1%	25.1µM*	u	-96.2*
O=C(Nc1ccccc1)c1cc([N+](=O)[O-])ccc1Cl	-6.7%	-17.5%	0.9%	i	7.7
O=C(CN1c2ccccc2Sc2ccccc21)NNC(=O)Nc1ccc(Cl)c(Cl)c1	1.2%	-23.9%	-10.4%	i	-92.0*
O=C(NCC1(c2ccccc2)CCCC1)c1ccccc1Br	-1.0%	-15.2%	x	u	0.0
CCc1cccc2c(C(=O)CN3C(=O)NC(C)(c4cccc5ccccc45)C3=O)c[nH]c12 (stereo not drawn)	-5.6%	-24.0%	-33.9%	u	27.9
CN1c2ccccc2C(C)(C)C12C=Cc1cc(O)ccc1O2 (stereo not drawn)	-0.1%	-24.9%	-19.6%	u	-73.6*
CCc1cccc(NC(=O)CCCCCC2NC(=O)NC2C)c1 (stereo not drawn)	7.9%	2.5%	-16.5%	i	-109.3*
CC(C)c1ccccc1OCC(O)CN1CCN(S(=O)(=O)c2ccc([N+](=O)[O-])cc2)CC1 (stereo not drawn)	-4.0%	-13.9%	u	i	-83.4*
CCOC(=O)/C=c1/s/c(=C/c2ccccc2OC)c(=O)n1CC(=O)N1CCOCC1	x	-16.9%	6.0%	u	-13.0
c1ccc(-c2nnc(N3CCN(c4ccccn4)CC3)c3ccccc23)cc1	1.1%	-0.5%	-25.5%	i	-72.8*
CC(=O)N1CCC[C@H]1C(=O)NCC1Cc2cc(F)cc(-c3ccc(F)c(C)c3)c2O1 (stereo partly drawn)	x	x	x	i	x
COCCCn1c(=N)c(C(=O)NCc2ccco2)cc2c(=O)n3cccc(C)c3nc21	x	-19.6%	-0.8%	x	x
CC1CCN(C2=C(NS(=O)(=O)c3ccccc3)C(=O)c3ccccc3C2=O)CC1	-1.8%	u	-7.3%	u	-73.6*
CCCn1c(NCc2cccc(OC)c2OC)nc2ccccc21	-1.1%	-8.8%	12.6%	u	0.0
Cc1cc(C)nc(Nc2ccc(N3CCOCC3)cc2)n1	4.1%	-17.6%	42.6%	i	-4.4
Cc1ccc2nc3c(cc(C(=O)NCc4ccco4)c(=N)n3C3CCCC3)c(=O)n2c1	2.1%	x	x	x	x
